Here are results for eight molecules from PubChem BioAssay (NCI).

The structures appear in SMILES notation. Compounds without any hit were thinned out: in the full panel of roughly 83,000, 20% have a hit.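 Cell lines were cultured in 96-well plates, exposed to a single compound concentration, and assessed for percent growth 48 hours later.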 Values without a mark were called inactive. Calls of active or inactive are those of the source. Rule for the calls: active = growth percent below 10; inactive = the rest.

Some test systems named below: NCI-H23 lung; NCI-H226 lung; NCI-H322M lung; HOP-62 NSCLC; NCI-H460 lung; HOP-92 NSCLC; NCI-H522 lung; A549/ATCC NSCLC; 786-0 renal; DU-145 prostate; K-562 leukemia; MALME-3M melanoma; MDA-MB-231 breast; RXF 393 renal; SF-268 CNS; SF-295 CNS; SF-539 CNS; UACC-257 melanoma; M14 melanoma; COLO 205 colon.
What all share (test): NCI-60 one-dose screen, 48 h (100 = growth as untreated, 0 = no growth, -100 = all killed)
Settings in all cases: 10 µM unless noted

`Cc1c(Cl)cc(-n2c(=O)c3ccccc3c3ccccc3c2=O)cc1Cl`: the growth was 97.6% with NCI-H23 lung; 108% with NCI-H226 lung; 87.3% in the experiment on NCI-H322M lung; 92.6% with HOP-62 NSCLC; 111% in the experiment on NCI-H460 lung; 98.4% with HOP-92 NSCLC. Besides, the growth in the experiment with NCI-H522 lung was 98.7%; in the experiment with A549/ATCC NSCLC, 102%; in the experiment on 786-0 renal, 98.6%; with DU-145 prostate, 121%; with K-562 leukemia, 106%; with MALME-3M melanoma, 90.5%. Besides, the growth in the experiment on MDA-MB-231 breast was 84.2%; in the experiment on RXF 393 renal, 123%; in the experiment on SF-268 CNS, 105%; in the experiment on SF-295 CNS, 102%; in the experiment on SF-539 CNS, 110%; in the experiment with UACC-257 melanoma, 104%. In addition, in the experiment on M14 melanoma, the growth was 93%.

`CC/C=C\C[C@H](O)C/C=C1/C(=O)C=C[C@@H]1C/C=C\CCCC(=O)OC`: the growth with NCI-H23 lung is -7.41% (active); in the experiment with NCI-H226 lung, -34.5% (active); with NCI-H322M lung, 29.3%; in the experiment with HOP-62 NSCLC, -32% (active); in the experiment with NCI-H460 lung it was -46.3% (active); in the experiment with HOP-92 NSCLC, -20.5% (active). The growth with NCI-H522 lung is -69.6% (active); in the experiment with A549/ATCC NSCLC, -21.4% (active); in the experiment with 786-0 renal it was -49.6% (active); with COLO 205 colon, -52.1% (active); with DU-145 prostate, 20.2%; with K-562 leukemia, 2.74% (active). Also, the growth in the experiment with MALME-3M melanoma was 9.07% (active); in the experiment on MDA-MB-231 breast, 11.9%; in the experiment with RXF 393 renal it was -19.6% (active); with SF-268 CNS it was 15.1%; with SF-295 CNS, -1.98% (active); in the experiment with SF-539 CNS, 7.57% (active). For the same molecule, the growth with UACC-257 melanoma was -17.5% (active); in the experiment with M14 melanoma it was -1.46% (active).

Consider `Cc1ccc(/C=C/c2c(C(=O)/C=C/c3ccc(Cl)cc3)c(C)nc3ccccc23)cc1`, for which the growth in the experiment with NCI-H23 lung is 2.79% (active); with NCI-H226 lung, -30.4% (active); in the experiment on NCI-H322M lung it was 51.7%; in the experiment with HOP-62 NSCLC, 3.89% (active); with NCI-H460 lung, -73.9% (active); in the experiment with HOP-92 NSCLC, 0.669% (active). Also, the growth in the experiment on NCI-H522 lung is 5.16% (active); in the experiment on A549/ATCC NSCLC, 78.8%; in the experiment on 786-0 renal, -17.5% (active); in the experiment on DU-145 prostate, -38.8% (active); with K-562 leukemia, 5.31% (active); with MALME-3M melanoma, -31.2% (active). In addition, the growth with MDA-MB-231 breast is -24.2% (active); in the experiment on RXF 393 renal it was -66.4% (active); in the experiment on SF-268 CNS it was 38.1%; with SF-295 CNS it was -29.3% (active); in the experiment on SF-539 CNS it was -85.5% (active); in the experiment with UACC-257 melanoma it was 8.99% (active). Moreover, the growth with M14 melanoma is -0.212% (active).

For the molecule `CCc1ccccc1-n1c(-c2ccc(Cl)cc2)cc(-c2ccc(Cl)cc2)c(C#N)c1=O`, the growth was 94.2% in the experiment on NCI-H23 lung; 97.4% with NCI-H226 lung; 83.7% with NCI-H322M lung; 107% with HOP-62 NSCLC; 93.9% in the experiment with NCI-H460 lung; 72.4% in the experiment with HOP-92 NSCLC. Further, the growth in the experiment on NCI-H522 lung is 78.1%; in the experiment with A549/ATCC NSCLC, 94.7%; in the experiment with 786-0 renal, 98%; in the experiment with DU-145 prostate, 77.1%; with K-562 leukemia, 66.1%; in the experiment on MALME-3M melanoma, 90.8%. In addition, the growth in the experiment on MDA-MB-231 breast is 101%; in the experiment with RXF 393 renal, 93.3%; in the experiment with SF-268 CNS, 83.6%; with SF-295 CNS, 89%; in the experiment with SF-539 CNS it was 104%; in the experiment on UACC-257 melanoma, 98.6%. In the experiment on M14 melanoma, the growth is 85.3%.

As to `COc1ccc(-c2nc3sccn3c2-c2cc(-c3cc(OC)c(OC)c(OC)c3)on2)cc1`, the growth with NCI-H23 lung was 88.6%; in the experiment on NCI-H226 lung, 116%; in the experiment on NCI-H322M lung, 102%; in the experiment on HOP-62 NSCLC, 106%; in the experiment with NCI-H460 lung it was 78.3%; in the experiment on HOP-92 NSCLC, -17.4% (active). In addition, the growth was 87.9% in the experiment on NCI-H522 lung; 104% in the experiment with A549/ATCC NSCLC; 96.6% with 786-0 renal; 93.3% in the experiment on DU-145 prostate; 47.4% in the experiment on K-562 leukemia; 105% in the experiment with MALME-3M melanoma. For the same molecule, the growth with MDA-MB-231 breast was 80.9%; with RXF 393 renal, 110%; in the experiment on SF-268 CNS, 98.2%; in the experiment on SF-295 CNS, 109%; in the experiment on SF-539 CNS it was 73.7%; with UACC-257 melanoma it was 141%. For the same molecule, the growth in the experiment on M14 melanoma was 91.7%.

For the molecule `Cc1c2c(c(C)c3c1oc1cc(O)ccc13)C(=O)N(CCN1CCCCC1)C2=O`, the growth is 94.6% with NCI-H23 lung; 88.5% in the experiment on NCI-H226 lung; 85.9% with NCI-H322M lung; 80% with HOP-62 NSCLC; 38.7% in the experiment with NCI-H460 lung; 92.4% in the experiment on HOP-92 NSCLC. In addition, the growth is 94.1% with NCI-H522 lung; 81.2% with A549/ATCC NSCLC; 71.7% with 786-0 renal; 85.8% in the experiment with COLO 205 colon; 68.4% with DU-145 prostate; 3.97% (active) in the experiment with K-562 leukemia. For the same molecule, the growth was 100% in the experiment with MALME-3M melanoma; 83% in the experiment with MDA-MB-231 breast; 87.1% in the experiment with RXF 393 renal; 73.4% in the experiment on SF-268 CNS; 102% in the experiment with SF-295 CNS; 91.6% in the experiment with SF-539 CNS. The growth was 110% in the experiment with UACC-257 melanoma and 91.7% in the experiment on M14 melanoma.

`CCOP(=O)(OCC)C1CP(=O)(c2ccccc2)CC(C)=C1Cl` (stereo not given): the growth with NCI-H23 lung is 91.7%; with NCI-H226 lung, 99.3%; in the experiment with NCI-H322M lung it was 97.7%; with HOP-62 NSCLC it was 97.1%; with NCI-H460 lung, 113%; with HOP-92 NSCLC it was 93.1%. Further, the growth with NCI-H522 lung is 65.3%; in the experiment with A549/ATCC NSCLC, 87.5%; with 786-0 renal, 87.8%; in the experiment with COLO 205 colon, 109%; in the experiment on DU-145 prostate, 104%; in the experiment on K-562 leukemia it was 93.4%. Moreover, the growth with MALME-3M melanoma is 90.9%; in the experiment with MDA-MB-231 breast, 95%; in the experiment with RXF 393 renal, 78.1%; in the experiment with SF-268 CNS it was 104%; in the experiment on SF-295 CNS, 96.7%; in the experiment on SF-539 CNS it was 104%. The values for the growth in the experiment on UACC-257 melanoma and in the experiment with M14 melanoma were 92.2% and 63.2%, respectively.

For the molecule `COc1ccc(C(=O)Nn2c(NCC(=O)N3c4ccccc4Sc4ccccc43)nnc2-c2ccc(O)cc2)cc1`, the growth in the experiment with NCI-H23 lung was 94.4%; with NCI-H226 lung it was 101%; in the experiment on NCI-H322M lung, 104%; in the experiment on HOP-62 NSCLC it was 103%; in the experiment with NCI-H460 lung it was 110%; with HOP-92 NSCLC, 87.9%. For the same molecule, the growth in the experiment on NCI-H522 lung was 92.2%; in the experiment with A549/ATCC NSCLC, 97.5%; with 786-0 renal, 100%; in the experiment on DU-145 prostate, 116%; in the experiment on K-562 leukemia, 114%; in the experiment on MALME-3M melanoma it was 98.1%. Also, the growth was 101% in the experiment with MDA-MB-231 breast; 117% with RXF 393 renal; 111% with SF-268 CNS; 107% with SF-295 CNS; 117% in the experiment with SF-539 CNS; 94.9% in the experiment on UACC-257 melanoma. Besides, the growth in the experiment with M14 melanoma was 91.7%.
